From the supplement of paper PMC6411743
± gives the standard deviation of the averaged measurements. Of roughly 6,200 targets only a part is listed; those with the largest changes were picked by preference.

Compound: Nc1ncnc2c1ncn2[C@@H]1O[C@H](COP(=O)(O)OP(=O)(O)NP(=O)(O)O)[C@@H](O)[C@H]1O [adenylyl imidodiphosphate]
Experiment: NP40-soluble protein abundance relative to vehicle (solubility fold change) (ratio); higher = more soluble protein in presence of AMP-PNP
How it was run: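 Across three independent experiments, values are fold changes against the detergent-processed vehicle for each replicate, based on vsn-normalised intensities. The samples were Jurkat crude lysate treated with eight concentrations (0.1 to 10 mM) for 10 min at room temperature and then 3 min at 37 °C. Lysate was solubilised with 0.8% NP40 and benzonase, ultracentrifuged, and the supernatant analysed by TMT-labelled LC-MS/MS.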

Chain of UniProt Q6PI47 (Q6PI47 whole entry): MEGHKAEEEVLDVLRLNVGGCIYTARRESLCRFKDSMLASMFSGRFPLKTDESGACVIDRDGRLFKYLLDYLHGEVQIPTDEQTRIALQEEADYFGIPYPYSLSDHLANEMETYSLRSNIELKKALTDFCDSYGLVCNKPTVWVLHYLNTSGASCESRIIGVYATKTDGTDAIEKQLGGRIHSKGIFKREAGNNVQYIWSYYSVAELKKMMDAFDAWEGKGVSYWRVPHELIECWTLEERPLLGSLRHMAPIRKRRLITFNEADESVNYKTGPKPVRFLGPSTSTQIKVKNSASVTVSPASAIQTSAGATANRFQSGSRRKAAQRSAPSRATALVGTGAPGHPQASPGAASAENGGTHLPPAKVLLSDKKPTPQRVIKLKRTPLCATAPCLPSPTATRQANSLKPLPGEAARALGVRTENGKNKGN
Chain of UniProt Q8TBM8 (Q8TBM8 whole entry): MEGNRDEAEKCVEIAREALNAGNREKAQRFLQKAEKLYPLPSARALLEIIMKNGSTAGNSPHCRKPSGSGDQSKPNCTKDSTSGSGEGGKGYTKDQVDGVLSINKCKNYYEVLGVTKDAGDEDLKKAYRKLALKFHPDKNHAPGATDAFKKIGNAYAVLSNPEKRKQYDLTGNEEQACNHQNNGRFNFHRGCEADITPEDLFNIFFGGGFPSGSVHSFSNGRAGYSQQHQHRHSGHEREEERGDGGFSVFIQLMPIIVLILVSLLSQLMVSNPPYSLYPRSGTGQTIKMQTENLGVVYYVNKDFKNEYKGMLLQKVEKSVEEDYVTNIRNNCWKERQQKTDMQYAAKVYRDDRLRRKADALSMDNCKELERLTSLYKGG
Chain of UniProt Q6I9Y2 (Q6I9Y2 whole entry): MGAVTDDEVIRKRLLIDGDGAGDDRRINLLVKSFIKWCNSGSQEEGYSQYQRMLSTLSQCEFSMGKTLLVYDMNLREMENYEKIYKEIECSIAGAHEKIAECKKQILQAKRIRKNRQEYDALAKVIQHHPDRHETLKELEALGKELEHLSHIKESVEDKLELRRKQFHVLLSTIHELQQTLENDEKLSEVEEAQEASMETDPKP
Chain of UniProt Q8N3X1 (Q8N3X1 whole entry): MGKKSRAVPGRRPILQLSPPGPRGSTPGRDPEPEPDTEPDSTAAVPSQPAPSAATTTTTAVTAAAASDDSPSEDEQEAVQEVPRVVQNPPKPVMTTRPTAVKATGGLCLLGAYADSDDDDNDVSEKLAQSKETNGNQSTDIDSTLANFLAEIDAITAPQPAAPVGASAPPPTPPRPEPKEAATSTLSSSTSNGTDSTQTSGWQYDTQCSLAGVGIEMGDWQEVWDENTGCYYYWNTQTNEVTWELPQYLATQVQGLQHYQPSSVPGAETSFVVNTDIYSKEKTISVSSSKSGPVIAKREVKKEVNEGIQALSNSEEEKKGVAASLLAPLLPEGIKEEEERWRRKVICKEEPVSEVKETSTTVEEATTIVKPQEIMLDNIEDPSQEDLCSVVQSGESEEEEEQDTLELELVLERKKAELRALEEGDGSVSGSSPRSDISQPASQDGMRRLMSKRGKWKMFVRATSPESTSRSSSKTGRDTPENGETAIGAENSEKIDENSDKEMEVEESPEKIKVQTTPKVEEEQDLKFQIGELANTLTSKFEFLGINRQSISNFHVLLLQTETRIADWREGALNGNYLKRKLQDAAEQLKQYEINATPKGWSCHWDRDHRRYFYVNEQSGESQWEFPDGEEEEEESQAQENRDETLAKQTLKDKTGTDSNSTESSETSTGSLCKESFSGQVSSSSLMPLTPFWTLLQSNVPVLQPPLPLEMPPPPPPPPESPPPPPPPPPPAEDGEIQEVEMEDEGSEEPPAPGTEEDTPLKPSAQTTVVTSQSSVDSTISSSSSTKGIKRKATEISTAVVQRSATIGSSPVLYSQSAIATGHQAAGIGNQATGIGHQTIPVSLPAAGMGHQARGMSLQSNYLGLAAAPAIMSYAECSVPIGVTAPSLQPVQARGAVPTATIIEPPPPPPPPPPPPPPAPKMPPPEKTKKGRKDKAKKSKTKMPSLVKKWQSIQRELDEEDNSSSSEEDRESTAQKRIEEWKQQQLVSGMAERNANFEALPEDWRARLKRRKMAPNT
Chain of UniProt Q16666 (Q16666 whole entry): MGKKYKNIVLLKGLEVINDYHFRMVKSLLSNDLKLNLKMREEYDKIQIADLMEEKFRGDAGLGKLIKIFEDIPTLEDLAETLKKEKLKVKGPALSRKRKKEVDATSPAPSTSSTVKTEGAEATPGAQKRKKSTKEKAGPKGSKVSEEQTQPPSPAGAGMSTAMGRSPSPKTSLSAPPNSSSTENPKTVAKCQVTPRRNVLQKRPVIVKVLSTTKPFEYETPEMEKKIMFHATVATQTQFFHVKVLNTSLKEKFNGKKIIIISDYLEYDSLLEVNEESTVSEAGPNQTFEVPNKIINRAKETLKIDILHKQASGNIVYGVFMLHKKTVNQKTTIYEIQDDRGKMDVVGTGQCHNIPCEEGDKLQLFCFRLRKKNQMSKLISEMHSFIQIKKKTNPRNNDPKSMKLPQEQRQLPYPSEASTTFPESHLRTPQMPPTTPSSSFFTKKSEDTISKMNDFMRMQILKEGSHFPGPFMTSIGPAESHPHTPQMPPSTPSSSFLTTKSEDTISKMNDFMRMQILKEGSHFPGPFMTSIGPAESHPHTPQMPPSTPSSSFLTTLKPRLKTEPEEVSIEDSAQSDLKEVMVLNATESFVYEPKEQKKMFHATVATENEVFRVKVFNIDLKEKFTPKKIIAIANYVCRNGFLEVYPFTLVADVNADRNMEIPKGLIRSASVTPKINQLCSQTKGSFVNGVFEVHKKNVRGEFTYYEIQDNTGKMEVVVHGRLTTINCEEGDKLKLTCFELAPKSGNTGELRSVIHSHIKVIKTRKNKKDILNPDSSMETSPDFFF
Chain of UniProt Q8N3D4 (Q8N3D4 whole entry): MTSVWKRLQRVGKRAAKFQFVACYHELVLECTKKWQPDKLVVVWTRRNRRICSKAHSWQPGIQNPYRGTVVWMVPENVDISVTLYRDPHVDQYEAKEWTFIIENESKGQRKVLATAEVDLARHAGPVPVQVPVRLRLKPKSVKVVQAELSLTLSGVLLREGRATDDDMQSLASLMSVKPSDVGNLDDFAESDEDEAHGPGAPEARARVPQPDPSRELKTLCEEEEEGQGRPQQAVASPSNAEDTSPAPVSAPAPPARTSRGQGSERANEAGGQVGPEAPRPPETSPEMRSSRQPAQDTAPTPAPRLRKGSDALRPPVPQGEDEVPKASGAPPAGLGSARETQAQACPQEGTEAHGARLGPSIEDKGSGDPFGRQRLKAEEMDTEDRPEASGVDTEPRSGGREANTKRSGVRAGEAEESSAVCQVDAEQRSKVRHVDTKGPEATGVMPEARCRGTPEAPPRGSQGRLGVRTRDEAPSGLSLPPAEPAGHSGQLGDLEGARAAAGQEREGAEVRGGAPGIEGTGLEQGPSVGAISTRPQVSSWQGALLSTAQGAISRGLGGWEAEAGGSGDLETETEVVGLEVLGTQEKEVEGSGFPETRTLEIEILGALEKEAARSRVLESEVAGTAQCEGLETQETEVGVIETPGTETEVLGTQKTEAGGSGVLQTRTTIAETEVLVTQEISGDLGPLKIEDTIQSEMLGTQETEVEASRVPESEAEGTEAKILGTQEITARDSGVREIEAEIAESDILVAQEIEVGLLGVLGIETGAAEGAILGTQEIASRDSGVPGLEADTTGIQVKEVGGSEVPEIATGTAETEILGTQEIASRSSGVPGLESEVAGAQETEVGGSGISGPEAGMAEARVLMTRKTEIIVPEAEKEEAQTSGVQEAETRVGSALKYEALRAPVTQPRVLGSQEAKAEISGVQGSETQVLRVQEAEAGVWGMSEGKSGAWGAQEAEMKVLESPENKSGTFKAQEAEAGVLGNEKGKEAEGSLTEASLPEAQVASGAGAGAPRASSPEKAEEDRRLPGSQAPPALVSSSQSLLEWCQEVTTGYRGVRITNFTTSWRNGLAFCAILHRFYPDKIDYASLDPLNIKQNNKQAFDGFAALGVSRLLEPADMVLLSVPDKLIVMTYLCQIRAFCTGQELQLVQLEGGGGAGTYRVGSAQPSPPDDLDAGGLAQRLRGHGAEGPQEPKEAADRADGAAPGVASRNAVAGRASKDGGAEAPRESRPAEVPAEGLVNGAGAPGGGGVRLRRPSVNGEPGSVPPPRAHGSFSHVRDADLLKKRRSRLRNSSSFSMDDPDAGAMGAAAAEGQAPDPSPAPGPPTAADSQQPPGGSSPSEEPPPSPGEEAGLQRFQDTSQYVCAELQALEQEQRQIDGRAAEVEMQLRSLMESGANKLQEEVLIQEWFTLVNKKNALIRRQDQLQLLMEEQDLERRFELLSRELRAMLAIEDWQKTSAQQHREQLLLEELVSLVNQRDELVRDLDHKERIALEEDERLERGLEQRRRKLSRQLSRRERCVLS
Chain of UniProt Q86VR2 (Q86VR2 whole entry): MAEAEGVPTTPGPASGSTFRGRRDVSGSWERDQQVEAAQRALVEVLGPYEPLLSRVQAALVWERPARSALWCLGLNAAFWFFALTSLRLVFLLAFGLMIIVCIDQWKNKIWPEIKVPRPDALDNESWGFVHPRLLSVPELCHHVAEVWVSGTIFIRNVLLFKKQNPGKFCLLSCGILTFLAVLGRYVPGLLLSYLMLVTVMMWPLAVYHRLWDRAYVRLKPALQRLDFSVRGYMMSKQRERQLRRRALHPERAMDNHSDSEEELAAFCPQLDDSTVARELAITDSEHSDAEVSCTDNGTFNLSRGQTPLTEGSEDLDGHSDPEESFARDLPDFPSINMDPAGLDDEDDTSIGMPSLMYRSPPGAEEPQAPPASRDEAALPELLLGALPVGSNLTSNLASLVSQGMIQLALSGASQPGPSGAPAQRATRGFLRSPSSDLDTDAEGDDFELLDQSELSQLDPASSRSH
Chain of UniProt Q5RI15 (Q5RI15 whole entry): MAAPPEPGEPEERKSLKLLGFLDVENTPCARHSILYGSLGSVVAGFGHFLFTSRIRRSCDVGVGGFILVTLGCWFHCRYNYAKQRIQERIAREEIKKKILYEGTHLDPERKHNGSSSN

Target	NP40-soluble protein abundance (concentration: 1mM)	NP40-soluble protein abundance (concentration: 2mM)	NP40-soluble protein abundance (concentration: 4mM)	NP40-soluble protein abundance (concentration: 6mM)	NP40-soluble protein abundance (concentration: 8mM)	NP40-soluble protein abundance (concentration: 10mM)
LRRC59 (UniProt Q96AG4)	1.11 ± 0.048	1.32 ± 0.3	1.13 ± 0.089	1.15 ± 0.028	1.12 ± 0.052	1.19 ± 0.13
UniProt Q6UXH1|Q6UXH1-4|Q6UXH1-5|Q6UXH1-6	1.01 ± 0.032	1.07 ± 0.056	1.01 ± 0.029	0.964 ± 0.019	0.956 ± 0.045	1.01 ± 0.029
UniProt Q5RI15|Q5RI15-2	1.12 ± 0.073	1.13 ± 0.1	1.05 ± 0.034	1.1 ± 0.044	1.05 ± 0.049	1.11 ± 0.04
UniProt Q8N3X1|Q8N3X1-2	1.04 ± 0.042	1.12 ± 0.093	1.21 ± 0.11	1.45 ± 0.15	1.49 ± 0.17	1.58 ± 0.24
UniProt Q15390|H0YBZ4|Q15390-2	1.008 ± 0.0075	1.05 ± 0.071	1.01 ± 0.02	1 ± 0.011	0.9719 ± 0.0073	0.989 ± 0.021
UniProt Q86VR2	0.989 ± 0.0052	0.966 ± 0.024	0.977 ± 0.025	0.976 ± 0.015	0.9994 ± 0.002	0.952 ± 0.01
UniProt Q92793|Q92793-2	1.05 ± 0.037	1.05 ± 0.028	1.01 ± 0.035	1.01 ± 0.04	1.02 ± 0.015	1.05 ± 0.02
CBLL1 (UniProt Q75N03)	1 ± 0.01	1.04 ± 0.022	1.03 ± 0.045	0.995 ± 0.015	0.976 ± 0.014	0.985 ± 0.016
FAM91A1 (UniProt Q658Y4)	0.958 ± 0.033	0.915 ± 0.068	0.961 ± 0.031	0.99 ± 0.041	1.01 ± 0.034	0.975 ± 0.054
UniProt Q5XUX1|Q5XUX1-3|Q5XUX1-2	0.986 ± 0.017	0.96 ± 0.042	0.976 ± 0.026	0.993 ± 0.021	0.982 ± 0.024	0.969 ± 0.028
UniProt Q15642-2|Q15642-3|Q15642-4|W4VSQ9|M0R0F9	1.09 ± 0.014	1.07 ± 0.036	1.07 ± 0.014	1.04 ± 0.054	1.07 ± 0.025	1.06 ± 0.065
UniProt Q15056-2|Q15056	0.999 ± 0.037	1.03 ± 0.035	0.945 ± 0.14	0.94 ± 0.081	0.929 ± 0.087	0.884 ± 0.21
UniProt Q6PI47	0.873 ± 0.06	0.905 ± 0.046	0.947 ± 0.051	1 ± 0.023	1.08 ± 0.047	1.1 ± 0.064
UniProt Q16666|Q16666-2	1.06 ± 0.052	1.11 ± 0.023	1.22 ± 0.069	1.43 ± 0.14	1.49 ± 0.14	1.53 ± 0.19
UniProt Q5FWF5	1.01 ± 0.012	1.012 ± 0.0086	1 ± 0.026	1.04 ± 0.035	1.029 ± 7.1e-05	1.06 ± 0.023
THOC7 (UniProt Q6I9Y2)	1.29 ± 0.045	1.47 ± 0.2	1.57 ± 0.24	1.73 ± 0.39	1.85 ± 0.47	1.93 ± 0.64
EHBP1L1 (UniProt Q8N3D4)	1.06 ± 0.028	1.11 ± 0.099	1.07 ± 0.11	1.02 ± 0.034	1.01 ± 0.059	1.01 ± 0.08
PCGF5 (UniProt Q86SE9)	1.01 ± 0.043	1.01 ± 0.029	1.01 ± 0.065	0.967 ± 0.054	0.974 ± 0.039	0.945 ± 0.036
DNAJB14 (UniProt Q8TBM8)	0.975 ± 0.025	0.987 ± 0.066	0.971 ± 0.028	0.953 ± 0.039	0.952 ± 0.035	0.947 ± 0.035
DTX3L (UniProt Q8TDB6)	1.03 ± 0.02	1.01 ± 0.024	1.04 ± 0.059	0.994 ± 0.03	0.996 ± 0.038	0.993 ± 0.022
UniProt Q7Z2K8|Q7Z2K8-2	0.958 ± 0.012	0.913 ± 0.023	1.12 ± 0.049	1.1 ± 0.038	0.932 ± 0.057	0.932 ± 0.031
UniProt Q93073|Q93073-2	0.997 ± 0.026	1.01 ± 0.046	0.978 ± 0.039	0.996 ± 0.013	0.972 ± 0.024	0.971 ± 0.027
UniProt Q93074-2	1.01 ± 0.032	1 ± 0.028	1.06 ± 0.019	0.971 ± 0.08	0.984 ± 0.042	0.999 ± 0.067
EPM2AIP1 (UniProt Q7L775)	0.961 ± 0.015	0.94 ± 0.032	0.96 ± 0.025	0.947 ± 0.028	0.9617 ± 0.0055	0.958 ± 0.041
UniProt Q16698-2|Q16698	1.06 ± 0.085	1.11 ± 0.058	1.19 ± 0.08	1.21 ± 0.014	1.26 ± 0.041	1.25 ± 0.02
